Test results: PubChem BioAssay AID1159580 (chemical genetic matrix, 2015)
About 2,000 (36%) of roughly 5,500 compounds were called active. About 18% were inconclusive and are not listed. Rule as the data show it: active = normalized growth mostly below about 0.91 (no sharp cut-off); inconclusive = no clear call, values can overlap the other calls; inactive = mostly above about 0.92. The list shows a part of the results.

Assay: chemical genetic growth profiling, strain panel (AID 1159580);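 also: tested at 20 µM; growth read once vehicle control cultures reached saturation at 30 °C; 1 = growth at the plate median or of vehicle wells; lower values mean less growth of the strain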
Conditions: growth OD

Measured: normalized growth

CC(C)[C@@H]1CC[C@@H](C)CC1=O
inactive: S. cerevisiae deletion strains, locus YJR066W, strain TOR1, stronger effect = lower value 0.94 | S. cerevisiae deletion strains, locus YJR075W, strain HOC1, stronger effect = lower value 1.02 | S. cerevisiae deletion strains, locus YKL009W, strain mrt4, stronger effect = lower value 1.01 | S. cerevisiae deletion strains, locus YKL068W, stronger effect = lower value 1.02 | S. cerevisiae deletion strains, locus YKL085W, strain MDH1 (second series), stronger effect = lower value 0.999 | S. cerevisiae deletion strains, locus YKL085W, strain MDH1, stronger effect = lower value 0.999 | S. cerevisiae deletion strains, locus YKL160W, strain elf1, stronger effect = lower value 0.981 | S. cerevisiae deletion strains, locus YKR001C, strain vps1, stronger effect = lower value 0.991 | S. cerevisiae deletion strains, locus YKR026C, strain gcn3, stronger effect = lower value 0.984 | S. cerevisiae deletion strains, locus YKR091W, strain srl3, stronger effect = lower value 0.991 | S. cerevisiae deletion strains, locus YLL001W, strain dnm1, stronger effect = lower value 0.98 | S. cerevisiae deletion strains, locus YLL026W, stronger effect = lower value 0.985 | S. cerevisiae deletion strains, locus YLL041C, strain sdh2, stronger effect = lower value 0.991 | S. cerevisiae deletion strains, locus YLR027C, strain aat2, stronger effect = lower value 0.979 | S. cerevisiae deletion strains, locus YLR039C, strain RIC1, stronger effect = lower value 1.09 | S. cerevisiae deletion strains, locus YLR058C, strain SHM2, stronger effect = lower value 1.02 | S. cerevisiae deletion strains, locus YLR102C, strain apc9, stronger effect = lower value 0.997 | S. cerevisiae deletion strains, locus YLR113W, strain HOG1, stronger effect = lower value 0.967 | S. cerevisiae deletion strains, locus YLR221C, strain rsa3, stronger effect = lower value 1.01 | S. cerevisiae deletion strains, locus YLR258W, strain gsy2, stronger effect = lower value 0.996 | S. cerevisiae deletion strains, locus YLR262C, strain YPT6 (second series), stronger effect = lower value 0.979 | S. cerevisiae deletion strains, locus YLR262C, strain YPT6, stronger effect = lower value 1.14 | S. cerevisiae deletion strains, locus YLR268W, strain sec22, stronger effect = lower value 1.02 | S. cerevisiae deletion strains, locus YLR320W, strain mms22, stronger effect = lower value 1.01 | S. cerevisiae deletion strains, locus YLR330W, strain CHS5, stronger effect = lower value 1.01 | S. cerevisiae deletion strains, locus YLR342W, strain FKS1 (second series), stronger effect = lower value 1.03 | S. cerevisiae deletion strains, locus YLR342W, strain FKS1, stronger effect = lower value 0.995 | S. cerevisiae deletion strains, locus YLR357W, strain rsc2, stronger effect = lower value 0.998 | S. cerevisiae deletion strains, locus YLR370C, strain arc18, stronger effect = lower value 0.983 | S. cerevisiae deletion strains, locus YLR371W, strain rom2, stronger effect = lower value 1 | S. cerevisiae deletion strains, locus YLR384C, strain iki3, stronger effect = lower value 1.01 | S. cerevisiae deletion strains, locus YLR418C, strain cdc73, stronger effect = lower value 1.01 | S. cerevisiae deletion strains, locus YML016C, strain PPZ1, stronger effect = lower value 1.01 | S. cerevisiae deletion strains, locus YML032C, strain rad52, stronger effect = lower value 1.01 | S. cerevisiae deletion strains, locus YML120C, strain ndi1, stronger effect = lower value 0.982 | S. cerevisiae deletion strains, locus YML124C, strain tub3, stronger effect = lower value 0.999 | S. cerevisiae deletion strains, locus YMR058W, strain fet3, stronger effect = lower value 0.989 | S. cerevisiae deletion strains, locus YMR078C, strain ctf18, stronger effect = lower value 1 | S. cerevisiae deletion strains, locus YMR125W, strain sto1, stronger effect = lower value 0.965 | S. cerevisiae deletion strains, locus YMR129W, stronger effect = lower value 1 | S. cerevisiae deletion strains, locus YMR205C, strain PFK2, stronger effect = lower value 1 | S. cerevisiae deletion strains, locus YMR223W, strain ubp8, stronger effect = lower value 1 | S. cerevisiae deletion strains, locus YMR231W, strain pep5, stronger effect = lower value 1 | S. cerevisiae deletion strains, locus YMR263W, strain SAP30, stronger effect = lower value 1.02 | S. cerevisiae deletion strains, locus YMR307W, strain GAS1, stronger effect = lower value 1.02 | S. cerevisiae deletion strains, locus YNL067W, strain RPL9B, stronger effect = lower value 1.03 | S. cerevisiae deletion strains, locus YNL071W, strain lat1, stronger effect = lower value 0.991 | S. cerevisiae deletion strains, locus YNL128W, strain TEP1, stronger effect = lower value 1.02 | S. cerevisiae deletion strains, locus YNL153C, strain GIM3, stronger effect = lower value 1.03 | S. cerevisiae deletion strains, locus YNL183C, strain NPR1, stronger effect = lower value 0.935 | S. cerevisiae deletion strains, locus YNL209W, strain ssb2, stronger effect = lower value 1 | S. cerevisiae deletion strains, locus YNL233W, strain BNI4, stronger effect = lower value 1.04 | S. cerevisiae deletion strains, locus YNL248C, strain rpa49, stronger effect = lower value 0.997 | S. cerevisiae deletion strains, locus YNL250W, strain rad50, stronger effect = lower value 1 | S. cerevisiae deletion strains, locus YNL271C, strain bni1, stronger effect = lower value 1 | S. cerevisiae deletion strains, locus YNL298W, strain CLA4, stronger effect = lower value 0.999 | S. cerevisiae deletion strains, locus YNL307C, strain MCK1, stronger effect = lower value 1.01 | S. cerevisiae deletion strains, locus YNL322C, strain KRE1 (second series), stronger effect = lower value 0.995 | S. cerevisiae deletion strains, locus YNL322C, strain KRE1, stronger effect = lower value 1.01 | S. cerevisiae deletion strains, locus YNR049C, strain mso1, stronger effect = lower value 1 | S. cerevisiae deletion strains, locus YNR052C, strain pop2, stronger effect = lower value 0.991 | S. cerevisiae deletion strains, locus YOL006C, strain TOP1, stronger effect = lower value 1.06 | S. cerevisiae deletion strains, locus YOL012C, strain htz1 0.896 | S. cerevisiae deletion strains, locus YOL147C, strain pex11, stronger effect = lower value 1.01 | S. cerevisiae deletion strains, locus YOR001W, strain rrp6, stronger effect = lower value 1.01 | S. cerevisiae deletion strains, locus YOR061W, strain CKA2, stronger effect = lower value 1.01 | S. cerevisiae deletion strains, locus YOR069W, strain VPS5, stronger effect = lower value 0.999 | S. cerevisiae deletion strains, locus YOR070C, strain gyp1, stronger effect = lower value 0.996 | S. cerevisiae deletion strains, locus YOR080W, strain dia2, stronger effect = lower value 0.99 | S. cerevisiae deletion strains, locus YOR083W, strain WHI5, stronger effect = lower value 0.965 | S. cerevisiae deletion strains, locus YOR106W, strain vam3, stronger effect = lower value 0.98 | S. cerevisiae deletion strains, locus YOR136W, strain idh2, stronger effect = lower value 0.987 | S. cerevisiae deletion strains, locus YOR144C, strain elg1, stronger effect = lower value 1 | S. cerevisiae deletion strains, locus YOR184W, strain ser1, stronger effect = lower value 1.02 | S. cerevisiae deletion strains, locus YOR231W, strain MKK1, stronger effect = lower value 0.955 | S. cerevisiae deletion strains, locus YOR265W, strain rbl2, stronger effect = lower value 0.989 | S. cerevisiae deletion strains, locus YOR270C, strain vph1, stronger effect = lower value 1.01 | S. cerevisiae deletion strains, locus YOR290C, strain snf2, stronger effect = lower value 0.954 | S. cerevisiae deletion strains, locus YOR316C, strain cot1, stronger effect = lower value 1.01 | S. cerevisiae deletion strains, locus YPL051W, strain arl3, stronger effect = lower value 0.998 | S. cerevisiae deletion strains, locus YPL055C, strain LGE1, stronger effect = lower value 1.02 | S. cerevisiae deletion strains, locus YPL078C, strain atp4, stronger effect = lower value 0.969 | S. cerevisiae deletion strains, locus YPL106C, strain sse1, stronger effect = lower value 0.967 | S. cerevisiae deletion strains, locus YPL240C, strain hsp82, stronger effect = lower value 0.996 | S. cerevisiae deletion strains, locus YPL241C, strain CIN2, stronger effect = lower value 1.01 | S. cerevisiae deletion strains, locus YPL256C, strain CLN2, stronger effect = lower value 0.96 | S. cerevisiae deletion strains, locus YPR119W, strain clb2, stronger effect = lower value 1 | S. cerevisiae deletion strains, locus YPR141C, strain kar3, stronger effect = lower value 0.991 | S. cerevisiae deletion strains, locus YPR163C, strain tif3, stronger effect = lower value 1.01 | S. cerevisiae deletion strains, locus YPR167C, strain met16, stronger effect = lower value 0.992 | S. cerevisiae deletion strains, strain wtn01, stronger effect = lower value 0.992 | S. cerevisiae strains, strain wild type, stronger effect = lower value 1.01
